# Source: PubChem BioAssay AID588726 (The Scripps Research Institute Molecular Screening Center, 2011)
# About 8,200 (2.3%) of roughly 360,000 compounds were called active. The full list was thinned out, with actives kept by preference. Unmarked numbers belong to inactive results. No stated cut-off is given here; in the data, active means inhibition above about 27%; inactive means the rest.
# Target: Fructose-bisphosphate aldolase (Mycobacterium tuberculosis (strain ATCC 25618 / H37Rv)) (UniProt P9WQA3)
# Sequence (P9WQA3 whole entry, looked up): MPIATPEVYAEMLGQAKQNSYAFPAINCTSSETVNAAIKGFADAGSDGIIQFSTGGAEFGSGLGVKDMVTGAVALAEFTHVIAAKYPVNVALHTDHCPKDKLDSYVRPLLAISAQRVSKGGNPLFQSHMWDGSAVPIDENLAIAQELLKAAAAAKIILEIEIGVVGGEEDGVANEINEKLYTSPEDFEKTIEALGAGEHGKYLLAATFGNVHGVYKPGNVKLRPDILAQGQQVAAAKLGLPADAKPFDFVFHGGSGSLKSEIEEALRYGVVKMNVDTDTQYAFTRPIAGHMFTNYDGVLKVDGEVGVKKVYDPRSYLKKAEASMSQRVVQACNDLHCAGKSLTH
# Test: M. tuberculosis aldolase activity blockers – biochemical, fluorescence, strain H37Rv, primary screen (AID 588726);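 further: 0% = vehicle and 100% = reference inhibitor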
# Settings: purified M. tuberculosis FBA, fluorescence read-out, at 1 µM, stronger effect = higher value
row,Compound,inhibition
1,COc1cc(C(F)(F)F)nc2c(Br)c(C(C)(C)C)nn12,36.7% (active)
2,Cc1nnc(NC2=NCCCCC2)o1,2.72%
3,O=C(Nc1c(Cl)cccc1Cl)C1CCC1,5.25%
4,COC(=O)c1ccc(C)c(NC(=O)Cn2c(C)csc2=O)c1,-1.21%
5,CC(=O)Oc1cc2c(C(=O)NCCN3CCOCC3)c(C)oc2c2ccccc12,0.36%
6,C=CCn1c(CCNC(=O)c2cccs2)n[nH]c1=S,0.26%
7,CCOC(=O)c1c(N)n(CCN2CCOCC2)c2nc3ccccc3nc12,113% (active)
8,Cc1c(CC(=O)NCC(=O)NCC(=O)O)c(=O)oc2cc3oc4c(c3cc12)CCCC4,16.6%
9,CCCCC(CC)CNC(=O)CCCCn1c(=O)[nH]c2ccsc2c1=O (stereo not given),-2.17%
10,N#CCCN1CCN(S(=O)(=O)c2ccc(S(=O)(=O)NC3CC3)cc2)CC1,-0.2%
11,CCCCNCc1ccc(SC)cc1,-1.81%
12,COc1ccc(S(=O)(=O)NC(=O)C2(C)CCN2C(=O)c2ccccc2CCc2ccccc2)cc1 (stereo not given),0.28%
13,CCOc1ccc(S(=O)(=O)NCCC(=O)NCC2CCCO2)cc1 (stereo not given),-1.07%
14,Cc1c(C)c2cc3c4c(oc3c(C)c2oc1=O)CCCC4,2.57%
15,CCOC(=O)N1CCN(C(=O)COc2ccc3oc4c(c3c2)CCCC4)CC1,0.5%
16,CN(C)c1ccc(/C=N/NC(=O)C(O)c2ccc(Br)cc2)cc1 (stereo not given),39.7% (active)
17,Cc1ccccc1NC(=O)CCNS(=O)(=O)c1ccc2[nH]c(=O)oc2c1,-4.94%
18,COc1ccc(OC)c2[nH]c(=O)c(CCNC(=O)C(=O)c3c[nH]c4ccccc34)cc12,-5.42%
19,COc1ccc(C2CC(c3cccs3)=NN2C(=O)CSc2nnc(N)s2)cc1OC (stereo not given),3.05%
20,CCSc1ccccc1C(=O)NCc1ccc(OC)cc1,-3.44%
21,COC(=O)C(NS(=O)(=O)c1ccc(F)cc1)c1ccccc1 (stereo not given),1.52%
22,CC1(C)CC(=O)c2cc(OCC(=O)NCC3CCCO3)ccc2O1 (stereo not given),78.8% (active)
23,NNc1cccc(C=Cc2ccccc2)cc1=O,21.6%
24,CC1(Cc2cccc(C#N)c2)C(=O)Nc2ccc(-c3cccc(C(F)(F)F)c3)cc21 (stereo not given),-1.35%
25,O=C1CN(C(=O)COC(=O)C2CC(=O)N(Cc3ccco3)C2)c2ccccc2N1 (stereo not given),1.16%

row,Compound,inhibition
1,COc1ccc(-c2ccc(C(=O)NC(C)C)c3occc23)c(C)c1,69.8% (active)
2,CN(C(=O)COc1nnc(-c2cccs2)c(-c2cccs2)n1)c1ccccc1,3.91%
3,Clc1nc(NC2CCCC2)nc(N2CCOCC2)n1,2.59%
4,Cc1nc2nc(COc3ccccc3)[nH]n2c(=O)c1Cc1ccccc1,1.84%
5,COc1ccc(C(=O)NN2C(=O)C3C(c4ccccc4)C=CC(c4ccccc4)C3C2=O)cc1 (stereo not given),1.1%
6,CCc1c(C)c2ccc(OC3CCCCC3=O)cc2oc1=O (stereo not given),90.5% (active)
7,CCOC(=O)N1CCN(C(=O)c2cc3c(ccc4ccccc43)oc2=O)CC1,48.8% (active)
8,COc1ccc(-c2csc3ncnc(Oc4ccc5c(C)cc(=O)oc5c4)c23)cc1,2.35%
9,O=C(CN1C(=O)NC2(CCCCC2)C1=O)NCCC1=CCCCC1,1.11%
10,O=C(c1cccc(N2CCCC2=O)c1)N1CCOCC1,-17.6%
11,CC1(C)Cc2cccc(OCC(=O)N3CCN(c4ccc([N+](=O)[O-])cc4)CC3)c2O1,-5.39%
12,O=C(NCc1cccs1)c1cc(-c2ccccn2)nc2ccc(Br)cc12,1.48%
13,CCn1nc(C)cc1C(=O)N1CCCC(C(=O)c2cccc(OC)c2)C1 (stereo not given),-1.49%
14,CN(CCOc1ccccc1)C(=O)c1cc(COc2c(F)cccc2F)on1,-3.64%
15,CCOC(=O)c1c(CN2CCOCC2)n(-c2ccccc2)c2ccc(O)cc12,-1.31%
16,COc1ccc(C2NC(=O)c3ccccc3N2)cc1 (stereo not given),67% (active)
17,Cc1ccc(S(=O)(=O)N2CCC(C(=O)OCC(=O)N3CC(=O)Nc4ccccc43)CC2)cc1,-1.07%
18,O=C(NC1CC2CCCC(C1)N2C(=O)N1CCCCC1)C1CCCCC1 (stereo not given),2.38%
19,COC(=O)c1c(C(=O)OC)c(-c2cccc(C)c2)n2c1CS(=O)C2 (stereo not given),-0.62%
20,COc1ccc(CNC(=O)COc2ccccc2C(=O)c2cnn(-c3ccccc3)c2)cc1OC,6.29%
21,Cc1cccc(NC(=O)c2ccc3c(=O)n(CC4CCCO4)c(=S)[nH]c3c2)c1 (stereo not given),-2.72%
22,CC1CCN(S(=O)(=O)c2ccc3c(ccn3CC(=O)O)c2)CC1,-0.33%
23,Cc1nc2c(-c3ccccc3)c(C)[nH]n2c(=O)c1Cl,47.5% (active)
24,Cc1cc(NC(=O)C(C)SCC(=O)Nc2cccc(S(=O)(=O)N3CCCCCC3)c2)no1 (stereo not given),2.17%
25,COc1ccc(C(=O)NCCSc2ccccc2C)cc1,0.09%
